Reference: PubChem BioAssay (NCI)
Where “and” joins values, the source holds several entries; their conditions need not be identical. Equal entries are not always repeated. Compounds without any hit were thinned out: in the full panel of roughly 83,000, 20% have a hit.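 Values shown are percent growth following 48 h exposure of cells in 96-well plates to a single concentration of compound; below 10 was considered active.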 Calls of active or inactive are those of the source.

Tests used:
Assay in all cases: NCI-60 one-dose screen, 48 h (100 = growth as untreated, 0 = no growth, -100 = all killed)
Details in all cases: 10 µM unless noted
[1] = tested on: NCI-H23 lung
[2] = tested on: NCI-H226 lung
[3] = tested on: HOP-62 NSCLC
[4] = tested on: NCI-H460 lung
[5] = tested on: HOP-92 NSCLC
[6] = tested on: NCI-H522 lung
[7] = tested on: A549/ATCC NSCLC
[8] = tested on: 786-0 renal
[9] = tested on: COLO 205 colon
[10] = tested on: NCI-H322M lung

In the case of `CC1(c2ccc3ccccc3c2)CCC(=O)O1` (stereo not drawn), the growth [1] was 95% (inactive), the growth [2] was 110% (inactive) and the growth [3] was 93.5% (inactive). The growth [4] was 112% (inactive), the growth [5] was 106% (inactive) and the growth [6] was 91.3% (inactive). The growth [7] was 101% (inactive), the growth [8] was 103% (inactive) and the growth [9] was 99.3% (inactive).
In the case of `Cc1ccc(-c2noc(CC(=O)c3ccc([N+](=O)[O-])cc3)n2)cc1`, the growth [1] was 95.9% (inactive), the growth [2] was 92.9% (inactive) and the growth [10] was 105% (inactive). For the same compound, the growth [5] was 101% (inactive), the growth [6] was 95.2% (inactive) and the growth [7] was 94.6% (inactive). For the same compound, the growth [8] was 99.6% (inactive) and the growth [9] was 109% (inactive).
In the case of `Cc1n[nH]c(=O)n(/N=C\c2c[nH]c3ccccc23)c1=O`, the growth [1] was 102% (inactive), the growth [2] was 103% (inactive) and the growth [10] was 94.2% (inactive). For the same compound, the growth [3] was 96.1% (inactive), the growth [5] was 84.2% (inactive) and the growth [6] was 94.1% (inactive). For the same compound, the growth [7] was 93.1% (inactive), the growth [8] was 123% (inactive) and the growth [9] was 104% (inactive).
For `Cc1nn(-c2ccc(Cl)cc2)c2ncnc(N/N=C/c3ccccc3O)c12`, the growth [1] was 37% (inactive) and 18.5% (inactive), the growth [2] was 52.8% (inactive) and 27.9% (inactive) and the growth [10] was 33.3% (inactive) and 7.57% (active). For the same compound, the growth [3] was 7.93% (active) and 9.97% (active), the growth [5] was 44.1% (inactive) and 26.6% (inactive) and the growth [6] was 23.3% (inactive). The growth [8] was 8.99% (active) and 6.59% (active) and the growth [9] was 18.7% (inactive) and 4.16% (active).
For `CCN(CC)CCNc1ccc(C)c2sc3ccccc3c(=O)c12` (tested in a mixture with another compound), the growth [1] was 46.1% (inactive) and 52.4% (inactive), the growth [2] was 64.9% (inactive) and 64.7% (inactive) and the growth [10] was 30% (inactive) and 56% (inactive). The growth [3] was 51.4% (inactive) and 51.3% (inactive), the growth [5] was 68.6% (inactive) and 38.1% (inactive) and the growth [6] was 22.6% (inactive) and 39.6% (inactive). For the same compound, the growth [7] was 21.9% (inactive) and 19.8% (inactive), the growth [8] was 33.7% (inactive) and 37.3% (inactive) and the growth [9] was 27% (inactive) and 14.7% (inactive).
`Cn1c(=O)n(-c2ccc(C(C)(C)C#N)cc2)c2c3cc(-c4cnc5ccccc5c4)ccc3ncc21` was tested, and the growth [1] was 7.45% (active) and 15.4% (inactive), the growth [2] was 7.02% (active) and 9.42% (active) and the growth [3] was 1.69% (active) and 3.34% (active). For the same compound, the growth [4] was 3.03% (active) and -9.04% (active), the growth [5] was -4.42% (active) and the growth [6] was 2.87% (active) and -9.46% (active). The growth [7] was 0.549% (active) and -9.22% (active), the growth [8] was 0.54% (active) and -4.76% (active) and the growth [9] was -25% (active) and -3.99% (active).
In the case of `CCOC(=O)C(C(=O)OCC)C(c1ccccc1)N1CCN(c2ccccc2)CC1` (stereo not drawn), the growth [1] was 107% (inactive) and 114% (inactive), the growth [2] was 112% (inactive) and 96.9% (inactive) and the growth [10] was 93.3% (inactive) and 107% (inactive). The growth [3] was 116% (inactive) and 105% (inactive), the growth [5] was 98.1% (inactive) and 86.6% (inactive) and the growth [6] was 89.7% (inactive) and 88% (inactive). The growth [7] was 99.3% (inactive) and 83.2% (inactive), the growth [8] was 104% (inactive) and 102% (inactive) and the growth [9] was 114% (inactive) and 124% (inactive).
`CC1CCCc2sc3nc(NNC(=O)c4cnccn4)n(-c4ccccc4)c(=O)c3c21` (stereo not drawn) was tested, and the growth [1] was 23.9% (inactive) and 20.2% (inactive), the growth [2] was -2.24% (active) and -5.33% (active) and the growth [10] was 15.9% (inactive) and 6.48% (active). The growth [3] was 4.44% (active) and 1.42% (active), the growth [5] was 44% (inactive) and 42.3% (inactive) and the growth [6] was -10.4% (active) and 6.49% (active). For the same compound, the growth [7] was 3.51% (active) and 7.07% (active), the growth [8] was 16.1% (inactive) and 6.45% (active) and the growth [9] was 4.98% (active) and -2.77% (active).
With `NS(=O)(=O)c1cc2c(cc1Cl)NC(C(Cl)Cl)NS2(=O)=O` (stereo not drawn) the growth [1] was 120% (inactive) and 106% (inactive), the growth [2] was 108% (inactive) and 99.3% (inactive) and the growth [10] was 98.8% (inactive) and 101% (inactive). For the same compound, the growth [3] was 104% (inactive) and 122% (inactive), the growth [5] was 96.3% (inactive) and the growth [6] was 96.7% (inactive) and 104% (inactive). The growth [7] was 80.9% (inactive) and 106% (inactive), the growth [8] was 87.6% (inactive) and 104% (inactive) and the growth [9] was 109% (inactive) and 113% (inactive).
In the case of `O=C(CN1CCN(c2cc3c(cc2F)c(=O)c(C(=O)O)cn3C2CC2)CC1)Nc1ccc(Cl)cc1`, the growth [1] was 94.5% (inactive) and 87.5% (inactive), the growth [2] was 80.1% (inactive) and 96.7% (inactive) and the growth [3] was 71.7% (inactive) and 100% (inactive). The growth [4] was 88% (inactive) and 90.1% (inactive), the growth [5] was 78.9% (inactive) and 87.2% (inactive) and the growth [6] was -13.7% (active) and 83.5% (inactive). For the same compound, the growth [7] was 69.2% (inactive) and 86.8% (inactive), the growth [8] was 70.1% (inactive) and 83.8% (inactive) and the growth [9] was 99.9% (inactive) and 109% (inactive).
In the case of `Nc1ccc(N=Nc2ccc(S(=O)(=O)O)cc2)cc1S(=O)(=O)O`, the growth [1] was 95.6% (inactive) and 99.8% (inactive), the growth [2] was 110% (inactive) and 99.8% (inactive) and the growth [10] was 104% (inactive) and 110% (inactive). The growth [3] was 118% (inactive) and 101% (inactive), the growth [5] was 90.9% (inactive) and 72% (inactive) and the growth [6] was 91% (inactive) and 96.3% (inactive). The growth [7] was 95.1% (inactive) and 103% (inactive), the growth [8] was 104% (inactive) and 106% (inactive) and the growth [9] was 125% (inactive) and 119% (inactive).
For `O=C1c2ccccc2C(=O)c2c(NCCNCCO)ccc(NCCNCCO)c21`, the growth [1] was -70.8% (active) and 25.8% (inactive) and 29.5% (inactive), the growth [2] was -56.8% (active) and -20.6% (active) and -27.1% (active) and the growth [10] was 7.84% (active) and 19.3% (inactive) and -5.07% (active). The growth [3] was -20.4% (active) and 3.59% (active) and 9.04% (active), the growth [5] was -7.34% (active) and -5.98% (active) and the growth [6] was -86.2% (active) and -57.7% (active) and -56.1% (active). The growth [7] was 14.3% (inactive) and 1.64% (active), the growth [8] was 0.75% (active) and 23.8% (inactive) and 25.2% (inactive) and the growth [9] was -51.3% (active) and 20.9% (inactive) and 30.2% (inactive).
`N#C/C(=C1C=C/C(=N/O)C(Br)=C/1)c1ccccc1` was tested, and the growth [1] was 78.3% (inactive), the growth [2] was 32% (inactive) and the growth [10] was 42.4% (inactive). The growth [3] was 16.3% (inactive), the growth [5] was -6.62% (active) and the growth [6] was -43.3% (active). For the same compound, the growth [7] was 27.6% (inactive), the growth [8] was 20% (inactive) and the growth [9] was 83.2% (inactive).
For `OC(CSc1ccccc1)CN1CCN(c2cccc(Cl)c2)CC1` (stereo not drawn), the growth [1] was 104% (inactive) and 96.6% (inactive), the growth [2] was 91.4% (inactive) and 89.5% (inactive) and the growth [3] was 107% (inactive) and 102% (inactive). For the same compound, the growth [4] was 114% (inactive) and 109% (inactive), the growth [5] was 82% (inactive) and 83.2% (inactive) and the growth [6] was 104% (inactive) and 83.7% (inactive). The growth [7] was 101% (inactive) and 98.4% (inactive), the growth [8] was 94.8% (inactive) and 105% (inactive) and the growth [9] was 105% (inactive) and 99.9% (inactive).
In the case of `CC(=O)NC(Cc1ccccc1)C(=O)Oc1ccc2ccccc2c1` (stereo not drawn), the growth [1] was 95.9% (inactive) and 86.5% (inactive), the growth [2] was 101% (inactive) and 106% (inactive) and the growth [3] was 96.9% (inactive) and 94.7% (inactive). For the same compound, the growth [4] was 106% (inactive) and 107% (inactive), the growth [5] was 78% (inactive) and 84.9% (inactive) and the growth [6] was 98.2% (inactive). The growth [7] was 94.7% (inactive) and 102% (inactive), the growth [8] was 110% (inactive) and the growth [9] was 93.3% (inactive) and 105% (inactive).
With `CN1C(=O)C(N=Nc2ccc([N+](=O)[O-])cc2)SC1=S` (stereo not drawn) the growth [1] was 64.1% (inactive) and 43.7% (inactive), the growth [2] was 80.9% (inactive) and 70.3% (inactive) and the growth [10] was 62.2% (inactive) and 71.8% (inactive). For the same compound, the growth [3] was 41.1% (inactive) and 53.7% (inactive), the growth [5] was 61.2% (inactive) and 62.9% (inactive) and the growth [6] was 52.9% (inactive) and 68.1% (inactive). The growth [7] was 71% (inactive) and 76.3% (inactive), the growth [8] was 70.2% (inactive) and 75.1% (inactive) and the growth [9] was 67% (inactive) and 74.4% (inactive).
`CCN1CCN(CCNc2nccc(-c3c(-c4cccc(O)c4)nc4sccn34)n2)S1(=O)=O` was tested, and the growth [1] was 87.1% (inactive) and 88.3% (inactive), the growth [2] was 98.9% (inactive) and 99.1% (inactive) and the growth [3] was 120% (inactive) and 92.2% (inactive). The growth [4] was 52.7% (inactive) and 47.9% (inactive), the growth [5] was 32.2% (inactive) and the growth [6] was 67% (inactive) and 63.1% (inactive). For the same compound, the growth [7] was 86% (inactive) and 70.1% (inactive), the growth [8] was 94.2% (inactive) and 64.3% (inactive) and the growth [9] was 24.5% (inactive) and 28.1% (inactive).
For `Cc1ccc(S(=O)(=O)NCN2C(=O)c3ccccc3C2=O)cc1`, the growth [1] was 103% (inactive), the growth [2] was 115% (inactive) and the growth [3] was 112% (inactive). The growth [4] was 113% (inactive), the growth [5] was 109% (inactive) and the growth [6] was 103% (inactive). The growth [7] was 99% (inactive) and the growth [8] was 103% (inactive).
For `Cc1ccc(S(=O)(=O)Nc2nc3ccccc3nc2Nc2ccc3nsnc3c2)cc1`, the growth [1] was 48.7% (inactive) and 37.8% (inactive), the growth [2] was 72.9% (inactive) and 72.7% (inactive) and the growth [3] was 48.5% (inactive) and 84.9% (inactive). The growth [4] was 32.1% (inactive) and 29.2% (inactive), the growth [5] was 6.25% (active) and the growth [6] was 34.8% (inactive) and 23.3% (inactive). For the same compound, the growth [7] was 31% (inactive) and 38.4% (inactive), the growth [8] was 46.9% (inactive) and 45.1% (inactive) and the growth [9] was 44.5% (inactive) and 76% (inactive).
